Values without a mark were called inactive.
These compounds were tested on Mel-DCC-11-R (assay: cell viability relative to DMSO control (fraction of DMSO control); higher = less cytotoxic, active = 0.8 or less). Details: 1 µM; 120 h; vemurafenib co-treatment 0 µM.
Procedure, shortened: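 Patient-derived Mel-DCC-11, its resistant subline Mel-DCC-11-R (alone and with 8 µM of its selecting drug) and NHEM-hTERT immortalized melanocytes were exposed for 120 h to 315 approved anti-cancer drugs at 1 µM in duplicate. Luminescence was read with ATPlite 1step. Viability was normalised to vehicle controls and averaged over duplicates.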

Row | SMILES | cell viability
1 | Nc1nc(Cl)nc2c1ncn2[C@@H]1O[C@H](CO)[C@@H](O)[C@@H]1F [Clofarabine] | 0.91
2 | CN1CCN(c2ccc3nc(-c4c(N)c5c(F)cccc5[nH]c4=O)[nH]c3c2)CC1 [Dovitinib] | 1.05
3 | CC(C)C[C@@H](NC(=O)[C@H](O)[C@@H](N)Cc1ccccc1)C(=O)O.Cl [Bestatin hydrochloride] | 0.993
4 | CC1=C(CC(=O)O)c2cc(F)ccc2/C1=C\c1ccc(S(C)=O)cc1 (stereo not given) [Sulindac] | 0.986

Same assay, conditions: 1 µM; 120 h; vemurafenib co-treatment 8 µM

Row | SMILES | cell viability
5 | CCCCCCCCCCCCCCCCOP(=O)([O-])OCC[N+](C)(C)C [Miltefosine] | 0.936
6 | CC(C)NCC(O)COc1cccc2ccccc12.Cl (stereo not given) [Propranolol hydrochloride] | 1.06
7 | Nc1nc(=O)c2c(CCc3ccc(C(=O)N[C@@H](CCC(=O)O)C(=O)O)cc3)c[nH]c2[nH]1 [Pemetrexed acid] | 0.964
8 | CC(=O)O[C@]1(C(C)=O)CC[C@H]2[C@@H]3C=C(C)C4=CC(=O)CC[C@]4(C)[C@H]3CC[C@@]21C [Megestrol acetate] | 1
9 | CS(=O)(=O)CCNCc1ccc(-c2ccc3ncnc(Nc4ccc(OCc5cccc(F)c5)c(Cl)c4)c3c2)o1.Cc1ccc(S(=O)(=O)O)cc1.Cc1ccc(S(=O)(=O)O)cc1.O [Lapatinib ditosylate monohydrate] | 0.823
10 | CC1(C)CCC(CN2CCN(c3ccc(C(=O)NS(=O)(=O)c4ccc(NCC5CCOCC5)c([N+](=O)[O-])c4)c(Oc4cnc5[nH]ccc5c4)c3)CC2)=C(c2ccc(Cl)cc2)C1 | 1.23
